# According to PubChem BioAssay (Tox21):
# “And” between values parts separate entries of the source, which are not always exact repeats. Equal entries are not always repeated. Records with an inconclusive call do not appear. Entries that show only a call come without a potency. Some compounds were tested as several samples or in several runs, with calls that do not always agree. The source made the active and inactive calls. Unless noted, calls come from the whole dose curve; as a rule, active = well fitted curve in the direction sought with a large enough effect in the repeat runs; inconclusive = weak or mixed curves; inactive = no such curve, though single readings can be large; an effect the other way counts as inactive or inconclusive.
# Assays:
# [1] = qHTS assay for identifying genotoxic compounds that show differential cytotoxicity against isogenic chicken DT40 cell lines with known DNA damage response pathways - wild type cell line (AID 743012); note: nearly all actives have a fitted effect of over 60% in size; note: potency is the fitted concentration of half-maximal effect
# Method in brief: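 300 wt DT40 cells/well; cpd (DMSO) pintool-transferred after ~0.5 h at 37 C/5% CO2; 40 h incubation; CellTiter-Glo added, 30 min RT; luminescence read.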
# [2] = qHTS assay for identifying genotoxic compounds that show differential cytotoxicity against isogenic chicken DT40 cell lines with known DNA damage response pathways - Rev3 mutant cell line (AID 743014); note: nearly all actives have a fitted effect of over 55% in size; note: potency is the fitted concentration of half-maximal effect
# [3] = qHTS assay for identifying genotoxic compounds that show differential cytotoxicity against isogenic chicken DT40 cell lines with known DNA damage response pathways - Rad54/Ku70 mutant cell line (AID 743015); note: nearly all actives have a fitted effect of over 60% in size; note: potency is the fitted concentration of half-maximal effect
# [4] = qHTS assay to identify small molecule antagonists of the androgen receptor (AR) signaling pathway - cell viability counter screen (AID 743033; note: nearly all actives have a fitted effect of over 45% in size; note: potency is the fitted concentration of half-maximal effect)
# [5] = target: Androgen receptor (Homo sapiens) (UniProt P10275); experiment: qHTS assay to identify small molecule agonists of the androgen receptor (AR) signaling pathway using the MDA cell line (AID 743040; note: nearly all actives have a fitted effect of over 20% in size)
# Method in brief: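 Luciferase agonist assay: 16 h compound exposure at 37C without CO2 in MDA-kb2 AR-luc cells, whose MMTV promoter responds to both AR and GR. Luminescence measured after 30 min room-temperature incubation with ONE-Glo.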
# [6] = qHTS assay to identify small molecule antagonists of the androgen receptor (AR) signaling pathway using the MDA cell line - cell viability counter screen (AID 743041; note: nearly all actives have a fitted effect of over 45% in size; note: potency is the fitted concentration of half-maximal effect)
# Method in brief: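 Viability read by CellTiter-Fluor fluorescence in the same wells as the antagonist screen, added after 15.5 h of a 16 h, 37C exposure. Human breast carcinoma MDA-kb2 AR-luc cells, compounds co-dosed with agonist R1881.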
# [7] = target: Androgen receptor (Homo sapiens) (UniProt P10275); experiment: qHTS assay to identify small molecule antagonists of the androgen receptor (AR) signaling pathway using the MDA cell line (AID 743042; note: nearly all actives have a fitted effect of over 55% in size; note: potency is the fitted concentration of half-maximal effect)
# Method in brief: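 Antagonist mode: compounds plus R1881 agonist added to MDA-kb2 AR-luc cells, incubated 16 h at 37C. Luciferase reporter luminescence quantified, with multiplexed CellTiter-Fluor readout for cell viability.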
# [8] = qHTS assay to identify small molecule antagonists of the thyroid receptor (TR) signaling pathway - cell viability counter screen (AID 743064); note: nearly all actives have a fitted effect of over 50% in size; note: potency is the fitted concentration of half-maximal effect
# Method in brief: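 Compounds were tested on GH3.TRE-Luc cells in the presence of T3 at 1 nM final. Following 23.5 h at 37 °C, cell viability was quantified by CellTiter-Fluor.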
# [9] = target: Androgen receptor (Homo sapiens) (UniProt P10275); experiment: qHTS assay to identify small molecule antagonists of the androgen receptor (AR) signaling pathway (AID 743035; active = well fitted inhibition curve with a large enough effect in the signal ratio in the repeat runs, not every such curve was filed as active; the % refers to the signal ratio)
# Method in brief: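 In this cell-based reporter screen, compounds were tested in concentration series against R1881-activated HEK293 cells expressing beta-lactamase under UAS control; after 16 h at 37C, FRET substrate was added and fluorescence read 2 h later.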
# [10] = target: Androgen receptor (Homo sapiens) (UniProt P10275); experiment: qHTS assay to identify small molecule agonists of the androgen receptor (AR) signaling pathway (AID 743036; active = well fitted activation curve with a large enough effect in the signal ratio in the repeat runs, with a control signal flat, not every such curve was filed as active; the % refers to the signal ratio)
# Method in brief: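 Beta-lactamase under UAS control, stably integrated in HEK293 GripTite cells, reports receptor activation. After 16 h compound treatment, cells received FRET substrate for 2 h at room temperature before fluorescence reading.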
# Sequence of Androgen receptor (Homo sapiens) (P10275 whole entry, looked up): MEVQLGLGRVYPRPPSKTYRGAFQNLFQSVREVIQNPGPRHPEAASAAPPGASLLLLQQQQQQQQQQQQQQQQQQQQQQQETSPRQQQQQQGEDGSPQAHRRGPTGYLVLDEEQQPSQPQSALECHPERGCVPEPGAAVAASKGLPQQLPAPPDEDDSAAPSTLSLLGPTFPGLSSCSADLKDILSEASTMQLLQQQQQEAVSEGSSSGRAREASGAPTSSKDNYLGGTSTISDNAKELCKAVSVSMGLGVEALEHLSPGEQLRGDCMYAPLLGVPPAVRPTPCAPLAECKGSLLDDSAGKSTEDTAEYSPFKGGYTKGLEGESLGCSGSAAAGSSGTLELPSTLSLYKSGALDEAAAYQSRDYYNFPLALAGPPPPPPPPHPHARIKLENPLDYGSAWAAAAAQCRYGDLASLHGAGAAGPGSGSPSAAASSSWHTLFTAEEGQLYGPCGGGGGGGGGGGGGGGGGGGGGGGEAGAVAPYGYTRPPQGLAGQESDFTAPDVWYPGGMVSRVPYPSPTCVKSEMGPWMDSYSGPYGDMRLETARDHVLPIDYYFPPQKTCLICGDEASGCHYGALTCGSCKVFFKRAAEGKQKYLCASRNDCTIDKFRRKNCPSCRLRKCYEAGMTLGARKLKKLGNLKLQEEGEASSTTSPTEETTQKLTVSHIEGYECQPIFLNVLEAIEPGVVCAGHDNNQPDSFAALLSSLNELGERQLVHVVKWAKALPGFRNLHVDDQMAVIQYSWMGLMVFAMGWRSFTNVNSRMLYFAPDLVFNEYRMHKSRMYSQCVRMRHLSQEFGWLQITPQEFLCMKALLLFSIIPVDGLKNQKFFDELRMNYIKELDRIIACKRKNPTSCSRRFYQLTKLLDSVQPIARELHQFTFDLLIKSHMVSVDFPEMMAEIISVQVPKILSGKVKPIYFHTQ
Compound,Potency [1],Potency [2],Potency [3],Potency [4],outcome [5],Potency [6],Potency [7],Potency [8],outcome [9],outcome [10]
CC(=O)[O][Hg][c]1ccccc1,211 nM (active) and 271 nM (active) and 109 nM (active),376 nM (active) and 152 nM (active) and 122 nM (active),237 nM (active) and 152 nM (active) and 86.3 nM (active),5.35 µM (active) and 1.37 µM (active) and 1.95 µM (active),inactive,5.31 µM (active) and 3.82 µM (active) and 3.06 µM (active),2.98 µM (active) and 1.92 µM (active) and 2.17 µM (active),596 nM (active) and 241 nM (active) and 386 nM (active),,
CCC[N+]1(C)CCCC1,inactive,inactive,inactive,inactive,,inactive,,inactive,,
O=P1(N(CCCl)CCCl)NCCCO1 (configuration not stated),inactive,inactive,inactive,inactive,,inactive,,inactive,,
Nc1ccc(-c2ccc(N)c(Cl)c2)cc1Cl,54.5 µM (active),48.8 µM (active) and 28.6 µM (active) and 54.5 µM (active),61.4 µM (active) and 50.8 µM (active) and 54.5 µM (active),inactive,,inactive,,30.8 µM (active) and 18 µM (active) and 30.6 µM (active),,
CCCC[n+]1cccc(C)c1,inactive,inactive,inactive,inactive,,inactive,,inactive,,
O=C(O)c1ccccc1O,inactive,inactive,inactive,inactive,,inactive,,inactive,,
CC[N+]1(C)CCCC1,inactive and 971 nM (active),inactive and 612 nM (active),inactive and 771 nM (active),inactive,,inactive,,inactive,,
C1CCC(NC2CCCCC2)CC1,inactive,inactive,inactive,inactive,,inactive,,inactive,,
CCCC[N+]1(C)CCCC1,inactive,inactive,inactive,inactive,,inactive,,inactive,,
CN(C)[C@@H]1C(=O)C(C(N)=O)=C(O)[C@@]2(O)C(=O)C3=C(O)c4c(O)cccc4[C@@](C)(O)[C@H]3[C@H](O)[C@@H]12,inactive and 68 µM (active) and 43.3 µM (active),inactive and 43.3 µM (active),inactive and 48.6 µM (active),inactive,,inactive,,inactive,,
O=C(O)c1nc(Cl)ccc1Cl,inactive,inactive,inactive,inactive,,inactive,,inactive,,
O=C(O)C(Cl)Cl,inactive,inactive,inactive,inactive,,inactive,,inactive,,
OCCOc1ccccc1,inactive,inactive,inactive,inactive,,inactive,,inactive,,
Nc1ccccc1,inactive,inactive,inactive,inactive,,inactive,,inactive,,
O=[N+]([O-])O,inactive and 42.1 µM (active),inactive and 9.43 µM (active),inactive and 29.8 µM (active),inactive,,inactive,,inactive,,
CCC(=O)C(CC(C)N(C)C)(c1ccccc1)c1ccccc1 (configuration not stated),24.4 µM (active) and 41.5 µM (active),48.8 µM (active) and 60.7 µM (active) and 46.6 µM (active),43.5 µM (active) and 41.5 µM (active),inactive,inactive,inactive,inactive,24.4 µM (active) and 27.1 µM (active) and 33 µM (active),inactive,inactive
CCCCCCCCCCCCOS(=O)(=O)O,inactive,inactive,inactive,inactive,,inactive,,inactive,,
CCCC[n+]1ccccc1,inactive,inactive,inactive,inactive,,inactive,,inactive,,
COP(=O)(OC)OC=C(Cl)Cl,9.44 µM (active) and inactive,11.9 µM (active) and inactive,13.3 µM (active) and inactive,inactive,,inactive,,inactive,,
CCCCCCCCCCCC(=O)O,inactive,inactive,27.4 µM (active),inactive,,inactive,,inactive,,
Nc1ccc(Cl)cc1,inactive,inactive,inactive,inactive,,inactive,,inactive,,

Compound,Potency [1],Potency [2],Potency [3],Potency [4],outcome [5],Potency [6],Potency [7],Potency [8],outcome [9],outcome [10]
CC(Cl)(Cl)C(=O)O,inactive,inactive,inactive,inactive,,inactive,,inactive,,
CCCC[N+]1(C)CCCCC1,inactive,inactive,inactive,inactive,,inactive,,inactive,,
CCC[N+]1(C)CCCCC1,inactive,inactive,inactive,inactive,,inactive,,inactive,,
C[N+](C)(C)Cc1ccccc1,inactive,inactive,inactive,inactive,,inactive,,inactive,,
O=[N+]([O-])c1ccccc1O,inactive,inactive,inactive,inactive,,inactive,,inactive,,
O=C(O)CCl,inactive,inactive,inactive,inactive,,inactive,,inactive,,
CCCn1cc[n+](C)c1,inactive,inactive,inactive,inactive,,inactive,,inactive,,
CCOP(=S)(OCC)Oc1ccc2c(C)c(Cl)c(=O)oc2c1,inactive and 17.2 µM (active),inactive and 19.3 µM (active),inactive and 17.2 µM (active),inactive,,inactive,,inactive,,
CCCCn1cc[n+](C)c1C,inactive,inactive,inactive,inactive,,inactive,,inactive,,
Cc1cc(Cl)ccc1OCC(=O)O,inactive,inactive,inactive,inactive,inactive,inactive,inactive,inactive,inactive,inactive
COc1ccccc1N,inactive,inactive,inactive,inactive,,inactive,,inactive,,
O=C(O)C(Cl)(Cl)Cl,inactive,inactive,inactive,inactive,,inactive,,inactive,,
CC[n+]1ccccc1,inactive and 241 nM (active),inactive and 171 nM (active),inactive and 136 nM (active),inactive and 21.7 µM (active),,,,inactive and 34.1 µM (active),,
CCCCCCn1cc[n+](C)c1,,,,,,31.9 µM (active) [middle of 5 runs],,inactive,,
CCCCCCCCCCCCn1cc[n+](C)c1,,,,,,,,4.4 µM (active) [middle of 6 runs],,
CCCCCCCCn1cc[n+](C)c1,,,607 nM (active) [middle of 4 runs],15.4 µM (active) and 11.1 µM (active),,2.71 µM (active) and 1.53 µM (active) and 1.55 µM (active),,54.4 µM (active),,
CC[N+](CC)(CC)CC,inactive,inactive,inactive,inactive,,inactive,,inactive,,
COc1ccc(N)cc1,inactive,60.6 µM (active) and 45.4 µM (active),53.5 µM (active) and 60.6 µM (active) and inactive,inactive,,inactive,,inactive,,
CCCCCC[n+]1ccccc1,,,,55.5 µM (active) and 55.3 µM (active) and inactive,,,,inactive,,
Nc1ccc(-c2ccc(N)cc2)cc1,,61.1 µM (active),,inactive,,inactive,,inactive,,
C=CCOC(Cn1ccnc1)c1ccc(Cl)cc1Cl (configuration not stated),11.9 µM (active) and 48.7 µM (active) and 13.7 µM (active),21.1 µM (active) and 27.4 µM (active) and 12.2 µM (active),21.1 µM (active) and 43.4 µM (active) and 13.7 µM (active),inactive and 49.1 µM (active),,inactive,,54.6 µM (active),,

Compound,Potency [1],Potency [2],Potency [3],Potency [4],outcome [5],Potency [6],Potency [7],Potency [8],outcome [9],outcome [10]
O=c1[nH]c(=O)n(Cl)c(=O)n1Cl,inactive,inactive,inactive,inactive,,inactive,,inactive,,
N#CS,inactive,inactive,inactive,inactive,,inactive,,inactive,,
CCCCCCCCCCn1cc[n+](C)c1,,,,2.48 µM (active),,872 nM (active) and 559 nM (active) and 193 nM (active),,,,
O=C(O)COc1ccc(Cl)cc1Cl,inactive,inactive,inactive,inactive,,inactive,,inactive,,
Oc1ccccc1-c1ccccc1,inactive,inactive,inactive,inactive,,inactive,,inactive,,
COCC(=O)N(c1c(C)cccc1C)C(C)C(=O)OC (configuration not stated),inactive and 61 µM (active),inactive and 61 µM (active),inactive,inactive,,inactive,,inactive,,
O=S(=O)(O)O,inactive and 27.3 µM (active),inactive and 61.1 µM (active),inactive and 48.6 µM (active),inactive,,inactive,,inactive,,
COP(=O)(OC)C(O)C(Cl)(Cl)Cl (configuration not stated),inactive,inactive,inactive,inactive,,inactive,,inactive,,
CCNc1nc(Cl)nc(NCC)n1,inactive,inactive,inactive,inactive,,inactive,,inactive,,
Cc1cc(-c2ccc(N)c(C)c2)ccc1N,inactive,inactive and 34.3 µM (active),inactive and 60.9 µM (active),inactive,,inactive,,inactive,,
CCCCCCCCCCCCCC[P+](CCCCCC)(CCCCCC)CCCCCC,13.7 µM (active) and 6.91 µM (active),7.73 µM (active) and 6.16 µM (active) and inactive,6.14 µM (active) and 6.16 µM (active) and inactive,982 nM (active) and 3.92 µM (active) and 346 nM (active),,,,6.14 µM (active) and 5.49 µM (active) and 3.06 µM (active),,
Cc1cc(Cl)ccc1N,inactive,inactive,inactive,inactive,,inactive,,inactive,,
CNC,,,,inactive,,inactive,,inactive,,
C[C@]12CCC(=O)C=C1CC[C@@H]1[C@@H]2CC[C@]2(C)C(=O)CC[C@@H]12,23.7 µM (active) and 27.3 µM (active),29.8 µM (active) and 47.7 µM (active) and 54.5 µM (active),26.6 µM (active) and 42.5 µM (active) and 27.3 µM (active),inactive,,inactive,,inactive,,
CCn1cc[n+](C)c1C,inactive,inactive,inactive,inactive,,inactive,,inactive,,
CCCCn1cc[n+](C)c1,inactive,inactive,inactive,inactive,,inactive,,inactive,,
CC(=O)O,inactive,inactive,inactive,inactive,,inactive,,inactive,,
CCCC[n+]1ccccc1C,inactive,inactive,inactive,inactive,,inactive,,inactive,,
CCCC[n+]1ccc(C)cc1,inactive and 54.2 µM (active),inactive and 60.8 µM (active),inactive and 48.3 µM (active) and 60.8 µM (active),inactive,,inactive,,inactive and 30.5 µM (active),,
O=c1nc(O)n(Cl)c(=O)n1Cl,inactive,inactive,inactive,inactive,,inactive,,inactive,,
O=C(O)CC(O)(CC(=O)O)C(=O)O,inactive,inactive,inactive,inactive,,inactive,,inactive,,
